KDM5B inh = KDM5B demethylase inhibition; KDM5B demethylase, FDH-coupled NADH fluorescence (FDH is formaldehyde dehydrogenase); AID 1347165; Potency, µM (series often up to 57.7 µM), actives largely listed as inhibitors; Q9UGL1; 220,000 tested, 2.6% active; active = well fitted inhibition curve with a large enough effect; note: nearly all actives have a fitted effect of over 70% in size
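Measured: NADH fluorescence change, 30 min, RT. System: KDM5BΔAP 200 nM final, H3K4me3 peptide, α-KG, Fe(II), ascorbate, NAD⁺ plus FDH, pH 7.5 HEPES. Compounds: titrated, 10 min pre-incubation with enzyme.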
Hits are given with their value. Many of the other results were omitted from the sample, so hits are more common in it than they were.

COCCNC(=O)[C@@H]1C[C@@H](c2ccc(F)cc2)N([S+](=O)([O-])c2cccnc2)C1 was read as KDM5B inh 35.5µM.
`Cc1ccccc1C(=O)Nc1cccc(-c2nc3ccccc3o2)c1` gave KDM5B inh inactive.
Screening COCCCNc1cc(-c2cccc(C(F)(F)F)c2)nc2c(C)noc12 returned KDM5B inh inactive.
For O=C(Nc1ccc(F)cc1)C1CCCN1c1nc2ncccc2o1 (stereo not drawn) the results were KDM5B inh inactive.
Screening O=C(COC(=O)COc1ccc(Br)cc1)Nc1ncc(C(F)(F)F)cc1Cl returned KDM5B inh inactive.
For COc1ccc(NC(=O)CN(C)S(=O)(=O)c2cnc[nH]2)cc1 the results were KDM5B inh inactive.
`CS(=O)(=O)N1CCCCC1CCNc1nccc(-c2cccnc2)n1` (stereo not drawn) gave KDM5B inh 31.6µM.
`O=C(NCCSc1ccc(Cl)cc1)NC1CC1` gave KDM5B inh inactive.
c1cc(CNCCCN2CCCCC2)ccn1 was read as KDM5B inh inactive.
O=C(Nc1ccc2c(c1)C(=O)N1CCC[C@H]1C(=O)N2)c1cc(-c2ccc3c(c2)CCO3)n[nH]1 was read as KDM5B inh inactive.
Screening Cc1cc(=O)n(CC(=O)Nc2ccc(N(C)C)cc2)c(-c2ccc(F)cc2)n1 returned KDM5B inh inactive.
O=C1N(CCCCOc2ccccc2)c2ccccc2NC12CCNCC2 was read as KDM5B inh inactive.
Screening Fc1cccc(Cl)c1CNCCOc1ccccn1 returned KDM5B inh inactive.
`CCc1cccc(C)c1NC(=O)CSC1CCCC1` gave KDM5B inh inactive.
`N#C/C(=C/c1ccoc1)c1nc(-c2ccc(C3CCCCC3)cc2)cs1` gave KDM5B inh inactive.
Screening COc1cccc(CN2Cc3nc(Oc4ccccc4)ccc3OCC2=O)c1 returned KDM5B inh inactive.
O=C(O)c1cc(Cl)cc(Cl)c1I was read as KDM5B inh inactive.
Screening COCCOc1ccnc(-c2noc([C@@H]3CCCN3C3CCN(C(C)=O)CC3)n2)c1 returned KDM5B inh inactive.
Screening COc1ccc(C(=O)N2CCN(c3cc(-c4ccc(Cl)cc4)[nH]n3)CC2)cc1F returned KDM5B inh inactive.
COc1ccc(-c2ccc3c(c2)C(=O)N2CCN(C(=O)c4cccc(F)c4)C[C@@H]2C(=O)N3)cc1 was read as KDM5B inh 18µM.
For Fc1ccc(-c2ccc3ncc(Nc4cc(F)cc(N5CCOCC5)c4)n3n2)cc1 the results were KDM5B inh inactive.
COc1cc([C@H]2[C@@H](C(=O)O)c3ccccc3C(=O)N2Cc2ccc(F)cc2)cc(OC)c1OC was read as KDM5B inh inactive.
For COc1cc(C2CC(=O)Nc3nc(-c4ccccc4)[nH]c(=O)c32)cc(OC)c1OC (stereo not drawn) the results were KDM5B inh inactive.
`Cc1cccc(C(=O)NCC2Cn3cccc3C(=O)N2C)c1` (stereo not drawn) gave KDM5B inh inactive.
`CN(C)Cc1cccc(-c2cc3c(ccn3Cc3ccncc3)c(N3CCOCC3)n2)c1` gave KDM5B inh 40µM.
For COc1nccnc1NC1CCN(C(=O)c2cccc(C)c2)CC1 the results were KDM5B inh 31.6µM.
For CCOc1ccccc1NC(=O)Cc1nn(C)c(=O)c2ccccc12 the results were KDM5B inh inactive.
Screening COc1ccc(C(O)c2cc3c(cc2NC(=O)c2ccc(Cl)cc2)OCCO3)cc1 (stereo not drawn) returned KDM5B inh inactive.
For COc1ccccc1Cn1ccn2nc3c(c2c1=O)CCCC3 the results were KDM5B inh inactive.
For CC(C)CNc1nc(-c2ccc3c(c2)NC(=O)CO3)cs1 the results were KDM5B inh inactive.
Screening CC1CCc2sc(C(=O)OCC(=O)NCCC3=CCCCC3)cc2C1 (stereo not drawn) returned KDM5B inh inactive.
Cn1cc(-c2ccc(F)c(Cl)c2)c2nc(CN3CC[S+](=O)([O-])CC3)cn2c1=O was read as KDM5B inh inactive.
`CC(C)NC(=O)c1ccccc1Br` gave KDM5B inh inactive.
COc1ccc(C(=O)N[C@@H]2CN(C(=O)Nc3ccc(OC(F)(F)F)cc3)CCC[C@H]2O)cc1 was read as KDM5B inh inactive.
For CCN(CC1CCOC1)C(=O)C=C(C)C (stereo not drawn) the results were KDM5B inh inactive.
Screening C#CCNC(=O)c1ccc2ccccc2n1 returned KDM5B inh inactive.
Screening Cc1nn(-c2ccc(C(F)(F)F)cc2)c(C)c1[C@@H]1C=C[C@@H](NC(=O)c2cccnc2)C1 returned KDM5B inh inactive.
Screening CCCCc1nc(C)cc(NCCn2ccc3[nH]c(=O)c(C#N)cc3c2=O)n1 returned KDM5B inh inactive.
For COc1ccc(C(=O)N[C@H]2C[C@H]3C(=O)Nc4ccc(-c5cccs5)cc4C(=O)N3C2)cc1 the results were KDM5B inh 35.5µM.
For O=C(O)CNC(=O)c1ccc(NS(=O)(=O)c2cc(Cl)ccc2Cl)cc1 the results were KDM5B inh inactive.
`Cc1ccc(-c2nc(CN3CCCC3c3cccs3)co2)c(C)c1` (stereo not drawn) gave KDM5B inh inactive.
COc1cc(C(=O)OCc2ccc(C#N)cc2)cc(OC)c1OC was read as KDM5B inh inactive.
For COc1ccc(-c2nc(C(=O)N3CCN(C(C#N)c4ccc(F)cc4)CC3)cs2)cc1OC (stereo not drawn) the results were KDM5B inh inactive.
O=C(N[C@H]1C[C@H]2C(=O)NC[C@@H](CCC(=O)N3CCN(c4ccccn4)CC3)N2C1)c1ccccc1 was read as KDM5B inh 25µM.
Screening CN(C)C(=O)c1ccc(-c2nnc3ccc(NC(=O)C4CCC4)cn23)cc1 returned KDM5B inh 22µM.
Screening O=C1CCCC2=C1C(c1cc(Cl)ccc1O)C1=C(CCCC1=O)O2 returned KDM5B inh inactive.
`O=C(NC1CCN(c2cc(-c3cccs3)[nH]n2)CC1)c1ccc(F)c(F)c1` gave KDM5B inh inactive.
For Cc1ccc(C(=O)NCCC(=O)NCc2ccco2)cc1 the results were KDM5B inh inactive.
Screening Cc1ccc(CN2CCC(Oc3ccc(C(=O)NCc4ccccn4)cc3)CC2)o1 returned KDM5B inh inactive.
`COc1cccc(CNC(=O)c2cc3c(N4CCCC4)nc(C)cn3n2)c1` gave KDM5B inh inactive.
`CN1CCCN(C(=O)CCC[C@@H]2[C@H]3CCCN4CCC[C@@H](CN2Cc2cccnc2)[C@@H]34)CC1` gave KDM5B inh 22.4µM.
Screening O=C(Cc1ccc(Cl)cc1)NCc1nnc2c(-c3nc(C4CC4)no3)cccn12 returned KDM5B inh 28.2µM.
COc1ccc(-c2nn3c(-c4ccccc4)nnc3c3ccccc23)cc1 was read as KDM5B inh inactive.
CC(NC(=O)c1ccc2c(c1)OCO2)c1cccc(C(F)(F)F)c1 (stereo not drawn) was read as KDM5B inh inactive.
CC1(C)C(=O)N(CCOc2ccccc2)[C@H]2CN(Cc3ccc4c(c3)CCO4)C[C@@H]2[S+]1(=O)[O-] was read as KDM5B inh inactive.
`CCOc1ccccc1NC(=O)N1CCN(Cc2nc(-c3ccc(C)cc3)oc2C)CC1` gave KDM5B inh inactive.
Screening COc1cccc(Nc2ncc3c(n2)C(C)(C(=O)NCCCn2ccnc2)CC3)c1 (stereo not drawn) returned KDM5B inh inactive.
Screening COc1ccc(NC(=O)c2ccc3c(c2)NC(C)(COc2ccc4[nH]ccc4c2)CO3)cn1 (stereo not drawn) returned KDM5B inh 20µM.
N#Cc1ccc(CSc2nnc3c(Cl)cc(C(F)(F)F)cn23)cc1 was read as KDM5B inh inactive.

Source: PubChem
